Compounds without any hit were thinned out: in the full panel of roughly 83,000, 20% have a hit.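 The endpoint reported here, percent growth, reads 100 for growth as untreated, 0 for no net growth and -100 for all cells dead.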 Unmarked numbers belong to inactive results. Calls of active or inactive are those of the source. Rule for the calls: active = growth percent below 10; inactive = the rest.

Assay in all cases: NCI-60 one-dose screen, 48 h (100 = growth as untreated, 0 = no growth, -100 = all killed)
Conditions in all cases: 10 µM unless noted

Experiment [1] deals with SK-MEL-2 melanoma.
For experiment [2], the system named is EKVX NSCLC.
The subject of experiment [3] is SN12C renal.
Experiment [4] deals with UO-31 renal.
In experiment [5] the test system is TK-10 renal.
Experiment [6] concerns ACHN renal.
Experiment [7] has as its system A498 renal.
The subject of experiment [8] is CCRF-CEM leukemia.
The test system of experiment [9] is MOLT-4 leukemia.
Experiment [10] relates to SR leukemia.
Experiment [11] deals with RPMI-8226 leukemia.
Experiment [12] concerns OVCAR-8 ovarian.
Experiment [13] has as its system OVCAR-4 ovarian.
The subject of experiment [14] is SK-OV-3 ovarian.
Experiment [15] deals with IGROV1 ovarian.
For experiment [16], the system named is OVCAR-3 ovarian.
Experiment [17] concerns OVCAR-5 ovarian.
For experiment [18], the system named is HS 578T breast.
Experiment [19] concerns NCI/ADR-RES ovarian.

As to `COc1ccc(-c2nc3ccccn3c2/C=C/C(=O)c2cc(OC)c(OC)c(OC)c2)cc1`, the growth in [1] is 52.6%; in [2] it was 90.4%; in experiment [3] it was 54.8%; in experiment [4], 42.9%; in experiment [5] it was 73.6%; in experiment [6], 43.1%. In addition, the growth in [7] is 55%; in experiment [8] it was 41.7%; in [9] it was 61.6%; in [10] it was 18.8%; in experiment [11], 29.8%; in experiment [12] it was 30.6%. For the same compound, the growth in experiment [13] was 56.5%; in [14], 62.8%; in experiment [15] it was 61.6%; in experiment [16], 51.2%.

As for `CN(C)CCn1cc(-c2ccc3c(Nc4ccc(CC(=O)Nc5cccc(F)c5)cc4)ncnc3c2)cn1`, the growth in experiment [1] is 37.2% [30 µM]; in experiment [2] it was -34.7% [30 µM] (active); in experiment [3], -91.4% [30 µM] (active); in experiment [4] it was -60% [30 µM] (active); in experiment [5] it was -58.5% [30 µM] (active); in [6], -51.7% [30 µM] (active). Besides, the growth in [7] was 59.5% [30 µM]; in experiment [8], -19.3% [30 µM] (active); in [9], -30.6% [30 µM] (active); in experiment [10], -20% [30 µM] (active); in experiment [12] it was -29.2% [30 µM] (active); in experiment [17], -91.8% [30 µM] (active). The growth in [13] is -76.5% [30 µM] (active); in [14] it was -26.4% [30 µM] (active); in [15] it was -65.3% [30 µM] (active); in experiment [16], -78% [30 µM] (active); in experiment [18] it was -48.7% [30 µM] (active); in experiment [19] it was 52.4% [30 µM].

For `OCCCCc1nccc2c1[nH]c1ccccc12`, the growth in experiment [1] was 121%; in [2] it was 94.8%; in experiment [3] it was 103%; in experiment [4], 95.1%; in experiment [5], 67.9%; in [6], 98.7%. In addition, the growth in experiment [7] is 112%; in experiment [9], 119%; in [10] it was 140%; in experiment [17], 98.4%; in [13] it was 89.6%; in [14], 112%. For the same compound, the growth in [15] was 81.9%; in [16], 105%; in experiment [18] it was 106%; in experiment [19], 108%.

Take `O[C@H]1CO[C@H]2[C@@H]1OC[C@@H]2Oc1ccc(Nc2nc(Nc3ccc(F)c(Cl)c3)ncc2F)cc1Cl`: the growth in [1] was 113%; in experiment [2] it was 92.2%; in [3] it was 97%; in experiment [4], 88%; in experiment [5] it was 105%; in experiment [6], 105%. The growth in [7] was 94.4%; in [8], 103%; in [9] it was 103%; in [10], 110%; in experiment [11] it was 116%; in experiment [12], 111%. Besides, the growth was 105% in [17]; 110% in [14]; 102% in experiment [15]; 103% in [16]; 98.7% in [18]; 97.6% in experiment [19].

For the compound `COc1cc2c(c(OC)c1OC)C(=O)/C(=C/c1cc(C)c(O)c(C)c1)S2`, the growth in experiment [1] is 43.6%; in experiment [2], 43.9%; in experiment [3] it was 45.6%; in experiment [4] it was 33%; in [5], 59.2%; in [6], 45.8%. In addition, the growth was 25% in [8]; 33.9% in experiment [9]; 33.8% in [10]; 21.8% in experiment [11]; 41.5% in experiment [12]; 65.2% in experiment [17]. Besides, the growth in [13] is 51.8%; in [15] it was 45.7%; in experiment [16], 8.16% (active); in experiment [18] it was 29.4%; in experiment [19], 14.1%.

For the compound `CCOC(=O)c1cnn2c(-c3ccc(Cl)cc3)nc(NCc3ccccc3)nc12`, the growth in [1] was 91%; in experiment [2], 68.7%; in [3], 31.2%; in experiment [4], 59.9%; in [5], 71.3%; in experiment [6], 13.7%. For the same compound, the growth is 31.5% in experiment [7]; 66.9% in experiment [8]; 64.9% in [9]; 44.5% in [10]; 30.5% in [12]; 100% in [17]. Besides, the growth in [14] was 112%; in experiment [15] it was 64.8%; in experiment [16], 29.9%; in experiment [18] it was 79.5%; in experiment [19], 26.3%.

As to `CCCCCCCC/C=C\CCCCCCCC(=O)Oc1cccc2cccnc12`, the growth in [1] was 140%; in [2] it was 95.1%; in [3], 88.9%; in experiment [4], 88.3%; in experiment [5] it was 120%; in experiment [6], 103%. Further, the growth in experiment [7] is 121%; in experiment [8], 96.3%; in [9], 80.3%; in [10] it was 45.9%; in experiment [11], 297%; in [12], 89.7%. Also, the growth in experiment [17] was 104%; in [14], 112%; in experiment [15] it was 85.4%; in [16], -2.34% (active); in experiment [18] it was 138%; in [19], 99.1%.

Regarding `COc1ccc(/C=C(\C#N)n2nnc3ccccc32)cc1`, the growth in experiment [1] is 38.5%; in experiment [2], 24.1%; in [3], 18.9%; in experiment [4] it was 33.2%; in [5] it was 44%; in experiment [6] it was 23%. In addition, the growth in experiment [8] was 18.8%; in [9], 18.7%; in experiment [10], 27%; in experiment [12] it was 19.6%; in experiment [17], -13.4% (active); in [13], 35.1%. Moreover, the growth was 7.84% (active) in experiment [15], -66.4% (active) in experiment [16], -0.28% (active) in experiment [18] and 0.0544% (active) in experiment [19].

Turning to `Cc1ccc(S(=O)(=O)NN/C(N)=N\S(=O)(=O)c2cc(C)c(Cl)cc2SCc2ccccc2)cc1`, the growth in experiment [1] is 86.9%; in [2], 107%; in experiment [3] it was 101%; in [4] it was 77.9%; in [5], 130%; in [6], 93.6%. Moreover, the growth in [7] was 91%; in experiment [8] it was 74.1%; in experiment [9] it was 61.3%; in experiment [11], 34.1%; in experiment [12] it was 109%; in experiment [17], 89.2%. In addition, the growth is 89.5% in [13]; 102% in experiment [14]; 121% in experiment [16]; 70.5% in experiment [18]; 97.1% in experiment [19].
